# D1 antagonist: antagonists of human D1 dopamine receptor | P21728 | HEK293 TREx D1 cells, calcium flux, dopamine EC80; active compounds read low | activity change, negative = inhibition, % at 10 µM | 3.2% of 360,000 active | AID 504652; in the data active = activity change below about -30%; also: % is scaled to controls: 0 for no effect and ±100 for the full control effect
#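 Antagonism measured as reduced calcium response to an EC80 dopamine addition following 180 s compound pre-read; cells were inducible HEK293 Trex D1 plated overnight at 30 C, read kinetically at 1 cycle/sec.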
# Glioma ERSR ind: induces the endoplasmic reticulum stress response in human glioma cells; U87-MG GRP78 promoter luciferase reporter, 16 h; Potency, µM, without a hit: at the highest dose activation, hits mostly activators; 0.02% of 420,000 active; active = well fitted activation curve with a large enough effect; also: potency is read from the fitted curve at half-maximal effect; series mostly up to about 76 µM; % of control where 0% means no effect; nearly all actives have a fitted effect of over 35% in size
#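 ERSR induction read as luciferase luminescence (Bright-Glo, 10 min at room temperature) in stably transfected human U87-MG glioma cells exposed to compounds for 16 h, using GRP78 as sensor.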
# D1 PAM: potentiators of human D1 dopamine receptor. 0.036% of 360,000 active. AID 504651. potentiation, % at 10 µM. HEK293 TREx D1 cells, calcium flux, dopamine EC20 potentiation. P21728; in the data active = potentiation above about 30%; also: 0% is about no effect
# TRHR enhancer: allosterically enhances the human TRH receptor; 0.66% of 360,000 active; P34981; enhancement, % at 2 µM; TRHR cells, fluo-8 calcium fluorescence, EC20 TRH enhancement; in the data active = enhancement above about 30%; also: 0% is about no effect
# Target sequence (P34981 whole entry, looked up): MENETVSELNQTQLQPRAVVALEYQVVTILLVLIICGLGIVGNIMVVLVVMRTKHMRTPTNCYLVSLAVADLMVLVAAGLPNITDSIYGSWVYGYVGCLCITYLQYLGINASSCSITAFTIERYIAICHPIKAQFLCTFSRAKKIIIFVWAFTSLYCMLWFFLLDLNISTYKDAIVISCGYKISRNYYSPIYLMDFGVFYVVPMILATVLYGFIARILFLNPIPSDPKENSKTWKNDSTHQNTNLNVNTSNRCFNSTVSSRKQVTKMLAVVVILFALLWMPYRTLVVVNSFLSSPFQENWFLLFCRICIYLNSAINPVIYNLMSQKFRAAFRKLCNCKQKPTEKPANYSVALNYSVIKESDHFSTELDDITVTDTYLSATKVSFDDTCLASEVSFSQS
#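 Enhancer read-out: after compound pinning and an initial kinetic agonist-mode read, an EC20 of TRH (10 nM final) was injected and fluo-8 calcium signal (Ex 480/Em 530) followed at 1 s/cycle for 100 cycles in TRHR-expressing cells.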
# TRHR ag: agonists of human TRH receptor; P34981; TRHR cells, calcium flux fluo-8, FDSS agonist mode; activation, % at 2 µM; 0.18% of 360,000 active; AID 493084; also: 0% is about no effect
#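 Read-out: compound-evoked intracellular calcium rise in TRHR cells, fluo-8 dye, kinetic FDSS fluorescence at 1 s/cycle following a 10-cycle baseline. Cells cultured overnight before dye loading (30 min–1.5 h, RT).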
# D1 agonist: human D1 receptor agonism; P21728; HEK293 T-REx D1 cells, calcium flux, agonist mode; activation, % at 2 µM; 1% of 360,000 active; AID 504660; also: 0% is about no effect
#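 Tetracycline-induced HEK293 TREx D1 cells, force-coupled to calcium signalling, were dye-loaded with a no-wash calcium kit. Compound was pin-added after a 10 s baseline. Fluorescence was read kinetically at 1 cycle/s for 180 s, with calcium rises flagged as agonism.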
# Active calls of the source: *; . = not tested or not shown; ! = not confirmed by another sample. Only some compounds are listed: those with a hit (about 4% of all), similar ones and a draw of the others. Rule as the data show it, unless noted: active = activation above about 30%; inactive = the rest.
SMILES,D1 antagonist,Glioma ERSR ind,D1 PAM,TRHR enhancer,TRHR ag,D1 agonist
Cc1ccc(-n2ncc(C(=O)Nc3ccc4c(c3)OCO4)c2C2CCN(C(=O)OC(C)(C)C)CC2)cc1,-1.9,0.6%,-2.1,3.4,0.2,0.5
CCN(CC)C(=O)Oc1ccc2c(c1)O/C(=C\c1ccco1)C2=O,9.9,6.0%,2.5,-8.6,0.6,0.5
COc1ccccc1CN1CCOc2ccc(C(C)(O)COc3ccccc3)cc2C1 (stereo not given),.,-0.9%,.,.,.,.
COC(=O)c1ccccc1OC(=O)c1cc[n+]([O-])cc1,9.2,0.6%,30.8*,4.4,0.1,6.7
COc1ccc(Nc2ncnc3c2cnn3-c2ccc(C)cc2)cc1Cl,-64.7*,-4.3%,-3.9,5.9,0.9,-0.6
O=C(Cc1ccc(NC(=O)N2CCCCc3ccccc32)cc1)NCc1ccccc1Br,24.5,0.0%,3.7,8.2,0.2,3.8
COc1ccccc1Nc1ncnc2c1c(C)c(C)n2CCO,-25.5,-4.7%,-6.2,3.5,-0.3,-0.3
COc1cccc(C2=CC(c3ccc(N(C)C)cc3)n3nnnc3N2)c1 (stereo not given),-35.6*,-0.2%,-12.4,-0.1,1.0,2.8
COc1cc(CCC(=O)N2CCN(c3ccc([N+](=O)[O-])cc3)CC2)cc(OC)c1OC,6.4,0.9%,-0.7,-4.8,-1.0,1.8
Cc1ccc(Cl)cc1N1CCN(S(=O)(=O)c2ccc3[nH]c(=O)ccc3c2)CC1,-89.2*,6.0%,-15.2,1.5,-0.6,0.8
COc1ccc(OC2C=CC(c3ccccc3)OC2CO)c(C(C)(C)C)c1 (stereo not given),.,-4.5%,.,.,.,.
O=S(=O)(c1ccc(Cl)cc1)N1CCN(c2nc(-c3ccccc3)nc3ccccc23)CC1,.,-4.3%,.,.,.,.
CC1CCc2c(sc(NC(=O)CN3CCN(C(=O)c4ccco4)CC3)c2C#N)C1 (stereo not given),-31.4*,-0.8%,-3.5,-0.8,-0.1,6.3
CCCCCCCCN1[C@@H](CC(C)=O)c2ccc(/C=C/C(C)=O)cc2S1(=O)=O,.,-11.4%,.,.,.,.
N#CNC(=Nc1ccccc1)SCc1ccc(C(=O)O)cc1,-1.4,0.0%,-2.8,5.3,1.7,2.4
CN(CCc1ccccn1)C1CCCN(S(=O)(=O)c2ccccc2)C1 (stereo not given),12.1,-3.0%,-11.5,-0.7,-0.2,2.7
COc1ccc(CCNc2nc(-c3sc(N)nc3C)cs2)cc1OC,-60.6*,-7.3%,-7.0,-8.6,0.5,0.5
CCCCN(C)C1=CC2=CC(=C(C#N)C#N)CCC2CC1 (stereo not given),-85.1*,-6.3%,1.1,-9.2,261.2*,489.8*
CCOC(=O)N1CCC(NC(=O)c2cc3c(-c4cccc(OC)c4)nn(C)c3s2)CC1,-43.2*,-0.8%,-0.8,2.3,-0.5,2.8
CCCCCCCC(=O)CC[C@H]1[C@@H](C/C=C/CCCC(=O)OC(C)C)[C@@H](O)C[C@H]1O,.,-7.5%,.,.,.,.
Cc1[nH]c2ccccc2c1C(=O)COC(=O)c1ccccc1SCC(=O)N1CCCC1,.,-4.3%,.,.,.,.
COc1ccc(CNC(=S)Nc2ccc(Br)cc2)cc1,-5.4,-1.6%,-7.0,-2.1,2.0,36.8*
CCN1CCN(c2ccc(S(=O)(=O)N3CCCCC3)cc2NC(=O)c2ccc(C)o2)CC1,-47.9*,-2.2%,1.9,3.5,-0.5,0.3
Cc1nc(SCC(=O)Nc2ccccc2F)[nH]c(=O)c1Cc1ccccc1,-9.7,.,-2.8,1.1,-0.5,8.6
CCn1c(-c2ccsc2)nc2c1c(=O)[nH]c(=O)n2Cc1ccccc1,-52.4*,-0.4%,-4.5,1.0,-0.7,0.8
COc1ccc2nc(N3CCCC3)c(C#N)cc2c1,-12.3,1.6%,-7.3,-1.7,20.4,40.9*
COc1ccccc1N1CCN(CCCNC(=O)Cn2ncc3c([nH]c4ccccc43)c2=O)CC1,-29.6,-2.3%,-13.1,31.7*!,0.2,0.3
COC(=O)CSC1=NS(=O)(=O)c2ccccc21,-4.5,-5.0%,-3.8,39.2*,1.9,3.4
Cc1sc(NC(=O)C2CCCCC2C(=O)O)c(C(N)=O)c1C (stereo not given),-36.9*,-4.4%,-0.7,-0.9,0.3,0.7
CN(CC(=O)Nc1cccc(F)c1)C(=O)c1ccc(OCC2CCCO2)cc1 (stereo not given),16.9,-0.6%,-8.2,0.6,0.3,3.6

# Screens (PubChem BioAssay)
